Laboratory results: PubChem BioAssay (NCI)
The panel holds about 83,000 compounds, 20% with a hit somewhere; the sample as a whole holds those more often.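 Assay: single dose, 48 h. Readout: percent growth (0 = no net growth; negative = cell death). Active: <10.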 The source made the active and inactive calls.

How the values were obtained:
Test in all cases: NCI-60 one-dose screen, 48 h (100 = growth as untreated, 0 = no growth, -100 = all killed)
Details in all cases: 10 µM unless noted
NCI-H23 lung = test system: NCI-H23 lung
NCI-H226 lung = test system: NCI-H226 lung
NCI-H322M lung = test system: NCI-H322M lung
HOP-62 NSCLC = test system: HOP-62 NSCLC
NCI-H460 lung = test system: NCI-H460 lung
HOP-92 NSCLC = test system: HOP-92 NSCLC
NCI-H522 lung = test system: NCI-H522 lung
A549/ATCC NSCLC = test system: A549/ATCC NSCLC
786-0 renal = test system: 786-0 renal
COLO 205 colon = test system: COLO 205 colon
DU-145 prostate = test system: DU-145 prostate
K-562 leukemia = test system: K-562 leukemia
MALME-3M melanoma = test system: MALME-3M melanoma
MDA-MB-231 breast = test system: MDA-MB-231 breast
SF-268 CNS = test system: SF-268 CNS
SF-295 CNS = test system: SF-295 CNS
SF-539 CNS = test system: SF-539 CNS
UACC-257 melanoma = test system: UACC-257 melanoma
M14 melanoma = test system: M14 melanoma

Measured: growth

Cc1cc(C)c(C=O)c(C)c1
inactive: NCI-H23 lung 101% | NCI-H226 lung 95.2% | NCI-H322M lung 106% | HOP-62 NSCLC 72.4% | NCI-H460 lung 106% | HOP-92 NSCLC 86.4% | NCI-H522 lung 82.7% | A549/ATCC NSCLC 72.1% | 786-0 renal 96.2% | COLO 205 colon 107% | DU-145 prostate 117% | K-562 leukemia 100% | MALME-3M melanoma 114% | MDA-MB-231 breast 112% | SF-268 CNS 104% | SF-295 CNS 101% | SF-539 CNS 106% | UACC-257 melanoma 74.5% | M14 melanoma 84.3%

Cc1cccc(C)c1-c1cc(Cc2ccc(Cl)cc2)c(=O)[nH]n1
inactive: NCI-H23 lung 84.9% | NCI-H226 lung 97.3% | NCI-H322M lung 111% | HOP-62 NSCLC 99.4% | NCI-H460 lung 109% | HOP-92 NSCLC 78.6% | NCI-H522 lung 95.3% | A549/ATCC NSCLC 37% | 786-0 renal 104% | COLO 205 colon 108% | DU-145 prostate 105% | K-562 leukemia 89.5% | MALME-3M melanoma 111% | MDA-MB-231 breast 94.3% | SF-268 CNS 93.6% | SF-295 CNS 104% | SF-539 CNS 111% | UACC-257 melanoma 42.3% | M14 melanoma 114%

COc1ccc(-c2nn(Cc3ccccc3)c3c2-c2oncc2CC3)cc1OC
inactive: NCI-H23 lung 105% | NCI-H226 lung 131% | NCI-H322M lung 112% | HOP-62 NSCLC 120% | NCI-H460 lung 95.6% | HOP-92 NSCLC 49.4% | NCI-H522 lung 98.9% | A549/ATCC NSCLC 96.8% | 786-0 renal 97.8% | COLO 205 colon 136% | DU-145 prostate 97.4% | K-562 leukemia 90.5% | MALME-3M melanoma 138% | MDA-MB-231 breast 77.8% | SF-268 CNS 104% | SF-295 CNS 96.5% | SF-539 CNS 93.3% | UACC-257 melanoma 89.9% | M14 melanoma 127%

Cn1c(COC(=O)NCCN2CCOCC2)nc2c(N3CCOCC3)nc(-c3ccccc3)nc21
active: NCI-H23 lung -48.2% | NCI-H226 lung -65% | NCI-H460 lung 1.27% | HOP-92 NSCLC -62.8% | NCI-H522 lung -44.6% | 786-0 renal -83.9% | COLO 205 colon -45.7% | DU-145 prostate -81.6% | K-562 leukemia 0.451% | MALME-3M melanoma -91.9% | MDA-MB-231 breast -88.9% | SF-268 CNS -36.8% | SF-539 CNS -98.7% | UACC-257 melanoma -46.6% | M14 melanoma -75.9%
inactive: NCI-H322M lung 69% | HOP-62 NSCLC 23.2% | A549/ATCC NSCLC 30.7% | SF-295 CNS 57%

COc1cc(/C=C/C(=O)c2ccc(Nc3ncnc4ccccc34)cc2)cc(OC)c1
active: K-562 leukemia 4.61%
inactive: NCI-H23 lung 72% | NCI-H226 lung 80.2% | NCI-H322M lung 76% | HOP-62 NSCLC 139% | NCI-H460 lung 81.4% | HOP-92 NSCLC 87.3% | NCI-H522 lung 71.4% | A549/ATCC NSCLC 41.2% | 786-0 renal 52.1% | COLO 205 colon 151% | DU-145 prostate 71.7% | MALME-3M melanoma 106% | MDA-MB-231 breast 82.9% | SF-268 CNS 38.1% | SF-295 CNS 60.8% | SF-539 CNS 71.6% | UACC-257 melanoma 93.5% | M14 melanoma 24.7%

COc1cc(-c2cc(=O)oc3cc(O)ccc23)c(OC)c2c1OCO2
inactive: NCI-H23 lung 83.5% | NCI-H226 lung 86.4% | NCI-H322M lung 89.4% | HOP-62 NSCLC 92.7% | NCI-H460 lung 88.9% | HOP-92 NSCLC 79% | NCI-H522 lung 81.7% | A549/ATCC NSCLC 87% | 786-0 renal 95.6% | COLO 205 colon 102% | DU-145 prostate 101% | K-562 leukemia 90.3% | MALME-3M melanoma 88.7% | MDA-MB-231 breast 93.7% | SF-268 CNS 92.4% | SF-295 CNS 92% | SF-539 CNS 92.1% | UACC-257 melanoma 101% | M14 melanoma 96.5%

OC1(c2ccc(Cl)c(C(F)(F)F)c2)CCN(CCCC(c2ccc(F)cc2)c2ccc(F)cc2)CC1
active: NCI-H23 lung -74.9% | NCI-H322M lung -75.5% | HOP-62 NSCLC -94.6% | NCI-H460 lung -95% | HOP-92 NSCLC -87.5% | NCI-H522 lung -80.5% | A549/ATCC NSCLC -70.7% | 786-0 renal -97.6% | COLO 205 colon -92.6% | DU-145 prostate -97% | K-562 leukemia -20.2% | MALME-3M melanoma -75.3% | MDA-MB-231 breast -87.6% | SF-268 CNS -90% | SF-295 CNS -85.3% | SF-539 CNS -74.6% | UACC-257 melanoma -85.6% | M14 melanoma -84.8%
inactive: NCI-H226 lung 28.9%

Fc1ccc(C2CC(c3cccc(Nc4ccncc4)c3)=NN2c2ccccc2)cc1 (configuration not stated)
active: NCI-H460 lung -41.9% | COLO 205 colon -64.8% | K-562 leukemia 0.671% | MALME-3M melanoma -5.72%
inactive: NCI-H23 lung 86.3% | NCI-H226 lung 95.5% | NCI-H322M lung 70.6% | HOP-62 NSCLC 49.5% | HOP-92 NSCLC 37.1% | NCI-H522 lung 75.8% | A549/ATCC NSCLC 43.1% | 786-0 renal 81.7% | DU-145 prostate 44.1% | MDA-MB-231 breast 64.3% | SF-268 CNS 73.1% | SF-295 CNS 73.4% | SF-539 CNS 69.7% | UACC-257 melanoma 37.8% | M14 melanoma 98.8%
